A selection: hits, their analogues and other compounds. The true share with any hit is near 3.5%.
Bead autofluor – compound fluorescence in toxin protease inhibitor counterscreen; AID 624483; fluorescence intensity (no concentration beside the values); 360,000 compounds, 3.1% hits; compound autofluorescence counterscreen, microsphere flow cytometry; stronger effect = higher value; in the data active = fluorescence intensity above about 16000; inconclusive = no clear call, values can overlap the other calls
BoNT-A LC inh2 – blocks Botulinum neurotoxin A light chain protease; multiplex microsphere protease substrate cleavage, flow cytometry; inhibition, % at 10 µM; 360,000 compounds, 0.17% hits; AID 588499; note: plate controls were buffer without enzyme for full effect and enzyme alone for no effect
Anthrax LF prot – anthrax lethal factor protease inhibition; multiplex microsphere protease cleavage assay, LF; inhibition, % at 10 µM; 360,000 compounds, 0.12% hits; P15917; note: plate controls were buffer without enzyme for full effect and enzyme alone for no effect
BoNT F protease – blocks Botulinum neurotoxin F light chain protease; 360,000 compounds, 0.22% hits; inhibition, % at 10 µM; Multiplex microsphere protease cleavage assay, flow cytometry; AID 588497; in the data active = inhibition above about 35%, passing the limit was not always enough; inconclusive = no clear call, values can overlap the other calls; note: plate controls were buffer without enzyme for full effect and enzyme alone for no effect
SARS 3CLpro inh – SARS-CoV 3CLpro protease inhibition | P0C6X7 | recombinant SARS-CoV 3CLpro, quenched FRET peptide cleavage | inhibition, % at 6 µM | 290,000 compounds, 0.14% hits | AID 1706; in the data active = inhibition above about 12%
Active calls of the source: *; u = inconclusive; x = no result given. Cut-off read from the data, not from the text of the source, unless noted: active = inhibition above about 30%; inconclusive = no clear call, values can overlap the other calls; inactive = below that.

SMILES	Bead autofluor	BoNT-A LC inh2	Anthrax LF prot	BoNT F protease	SARS 3CLpro inh
Clc1ccccc1CSc1nnc(-c2ccncc2)o1	6055	0	1	0	4
Cc1cc2c(c(Sc3ccccc3)n1)C(=O)OC2	24407*	-2	-4	-2	-3
CN(Cc1ccncc1)C1CC(=O)N(c2ccc(F)cc2)C1=O (centres undefined)	2083	0	0	-3	0
CCOC(=O)C1CCN(Cc2c(O)ccc3ccccc23)CC1	19910*	u	-1	1	-4
Cc1ccc2c(=O)c(CN3CCCCCC3)c(C)[nH]c2c1C	7258	-9	-6	-34	-1
O=C(OCc1ccc(F)cc1)c1ccc2c(c1)-c1ccccc1C2=O	2485	3	2	10	1
Cc1ccc(S(=O)(=O)N(CC(=O)N2CCOCC2)c2ccc(Br)cc2)cc1	3591	-5	6	-21	-9
O=[N+]([O-])c1ccc(C2CCCC/C2=N\OCc2cccc(F)c2)c([N+](=O)[O-])c1 (centres undefined)	23769*	u	-4	-9	2
Cc1cc(C)nc(N2CCC(C(=O)Nc3ccc4c(c3)OCO4)CC2)n1	8733	1	0	6	-2
COc1ccc(C2=NOC(C(=O)NC3CCCCC3)C2)cc1OC (centres undefined)	23218*	0	-2	3	-2
CC(/C=N/NC(=O)c1ccncc1)=C\c1ccc(C(C)C)cc1	22320*	3	0	1	1
CCS(=O)(=O)c1ccc2c(c1)NC(=O)C(CCCl)O2 (centres undefined)	3236	-1	-2	3	0
CN1CCN(Cc2cccc(Oc3ccccc3)c2)CC1	9643	1	-4	5	3
O=C(NC1CCCC1)c1cc(-c2ccccc2O)on1	6494	-1	2	0	1
O=C(Nc1nc2ccc(S(=O)(=O)N3CCCCC3)cc2s1)c1cccnc1	21943*	6	-7	6	1
C=CCN1C(=O)/C(=C\C=C2\N(C)c3ccccc3C2(C)C)SC1=S	4733	41*	23	10	-5
O=C(O)C1C2C=CC(O2)C1C(=O)Nc1ccc(S(=O)(=O)Nc2ccccc2)cc1 (centres undefined)	21995*	4	0	2	4
CCOC(=O)N1CCN(c2cc3nccnc3cc2F)CC1	22764*	u	0	-6	-3
COc1cc(CNn2cnnc2)ccc1OCC(=O)NC1CCCCC1	24056*	-2	-4	-2	0
CCCCn1c(O)c(C(C)=NC(Cc2c[nH]c3ccccc23)C(=O)OC)c(=O)[nH]c1=O (centres undefined)	20728*	-3	0	-3	-1
OCCN(Cc1ccccc1)Cc1cccc(C(F)(F)F)c1	23013*	0	-2	1	0
COc1ccc(-c2ccc(-c3nnn(CC(C)=O)n3)cc2)cc1	22673*	1	-3	1	-7
Cc1nc(NCC2CCCO2)[nH]c(=O)c1CCC(C)C (centres undefined)	3064	0	2	-7	-2
C=CCNc1nc(N2CCOCC2)nc(N2CCOCC2)n1	11165	0	2	-4	-7
Cc1ccc(S(=O)(=O)CC(C)(O)C(=O)Nc2cccc(C(F)(F)F)c2)cc1 (centres undefined)	7746	1	0	6	0
SMILES	Bead autofluor	BoNT-A LC inh2	Anthrax LF prot	BoNT F protease	SARS 3CLpro inh
COc1ccc(OC)c(C2C3=C(COC3=O)Nc3cc4c(cc32)OCO4)c1 (centres undefined)	19754*	6	-9	7	0
CC1=NNC(=O)C1CC(=O)N/N=C/c1cccs1 (centres undefined)	3513	u	1	u	1
CC12CC3(C)CC(C)(C1)CC(C(=O)Nc1nn[nH]n1)(C2)C3	8014	0	0	1	5
Cc1ccc(S(=O)(=O)/N=C/c2c(O)ccc3ccccc23)cc1	x	x	x	x	-4
C=CCn1c(O)c(C(CC)=NCCN2CCOCC2)c(=O)[nH]c1=O	19747*	5	-2	10	1
CCn1c(SCc2nc(-c3ccccc3)no2)nnc1-c1cccs1	4159	0	2	3	1
COc1ccc(OCCC(=O)Nc2ccc(S(N)(=O)=O)cc2)cc1	3202	-6	-10	-22	-2
CN(C)c1nc(Cl)cc(N2CCOCC2)n1	22938*	1	-1	-1	-6
CC(=O)N1CCN(C(=O)c2ccc(Cl)c(S(=O)(=O)N3CCCCCC3)c2)CC1	4131	0	-2	0	x
CCc1ccccc1N1C(=O)c2cccc3c(N4CCOCC4)c([N+](=O)[O-])cc(c23)C1=O	24654*	-5	-6	-11	4
O=C(CNS(=O)(=O)c1ccc2ccccc2c1)OCC(=O)c1ccc(Br)s1	18275*	5	-2	7	-3
O=C1C(Cc2ccc(O)cc2)NC(=S)N1c1ccccc1 (centres undefined)	23822*	-3	-1	-2	6
CC(=O)N1CCN(c2ccccc2NC(=O)COc2ccc(Br)cc2)CC1	23694*	-1	-4	-6	-3
Nc1ncnc2c1ncn2[C@@H]1O[C@H](CNC(=O)[C@@H](N)Cc2ccccc2)[C@@H](O)[C@H]1O	3961	-1	-2	-5	x
Oc1ccc2ccccc2c1C1Nc2cccc3cccc(c23)N1	23653*	-1	-7	-10	-4
Cc1cccc(NC(=O)Cn2cc([N+](=O)[O-])cn2)n1	4350	0	-1	0	1
CC(C)Sc1ncnc2c1oc1ccccc12	23211*	0	-1	0	-8
CC(=O)Nc1ccc2c(c1)nc1n2CCOC1	24292*	u	-2	-4	-2
Cc1ccc(S(=O)(=O)N2CCCC(C(=O)NCc3ccco3)C2)cc1Cl (centres undefined)	19976*	11	0	13	4
CCOC(=O)c1ccc(NC(=O)N(CC)CC)cc1	20244*	u	1	-1	-5
COc1ccc(CCN2C(=O)c3cccc4cccc(c34)C2=O)cc1OC	17334*	11	-17	10	-7
COC(=O)c1sc2ncccc2c1OCc1c(Cl)cccc1Cl	19174*	2	2	1	6
CC(NS(=O)(=O)c1ccc(CCC(=O)NCc2cccnc2)cc1)c1ccccc1 (centres undefined)	20378*	0	0	-1	-1
Cc1cccc2cc(CN(CC3CCCO3)C(=O)NC3CCCCC3)c(=O)[nH]c12 (centres undefined)	5393	0	-5	-10	-3
NC(=S)Nn1c(CCC(=O)O)ccc1-c1ccccc1	2026	0	4	-2	3
CCOc1ccccc1C=NNc1ccc([N+](=O)[O-])cn1	3651	-1	-1	-4	x
CCN(CC)c1ccc(/C=N/c2sc3c(c2C#N)C2CCN3CC2)c(O)c1	22519*	18	14	24	5

Source: PubChem
